Test results as given in PubChem BioAssay AID449762 (Southern Research Specialized Biocontainment Screening …, 2010).
“And” between values parts separate entries of the source, which are not always exact repeats. Equal values may be shown once. About 1,900 (0.58%) of roughly 330,000 compounds were called active. About 4% were inconclusive and are not listed. The list is a sample of the results. Potency and affinity values are given separately. A number with no mark means an inactive call. Rule as the data show it: inconclusive = inhibition above about 70% without an active follow-up result; inactive = below that.

Assay: M. tuberculosis growth inhibition, HTS (AID 449762);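 also: bacterial growth assessed after seven days of incubation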
Conditions: M. tuberculosis H37Rv growth inhibition, 7H9 media; at 25 µM; stronger effect = higher value

Row | Structure (SMILES) | inhibition
1 | CCOC(=O)Cn1nc(/C=C/c2ccc(OC)cc2)ccc1=O | -1.75%
2 | Cc1nn(C(C)(C)C)c(NC(=O)c2ccc(Cl)cc2)c1Br | -3.55%
3 | Cc1nn(C)c(NC(=O)c2ccccc2Cl)c1Br | -4.03%
4 | COc1cc(C)ccc1OCC(=O)Nc1ccccc1N1CCOCC1 | 0.365%
5 | Cc1ccccc1CSc1nnc(C)c(=O)n1N | 0.74%
6 | Cc1nnc(SCc2c(Cl)cccc2Cl)n(N)c1=O | -0.46%
7 | O=C(CSc1nc(-c2ccco2)cc(C(F)(F)F)n1)NC1CCCC1 | -5.38%
8 | Cc1nc2c(c(C)nn2-c2ccccc2)c(C)c1CCC(=O)Nc1ccc(CN2CCCC2)cc1 | 55.7%
9 | Cc1ccc(CNC(=O)CCc2c(C)nc3c(c(C)nn3-c3ccc(C)cc3)c2C)cc1 | 0.88%
10 | CCN(CC)S(=O)(=O)c1ccc(C(=O)N2CCN(CCN3C(=O)c4cccc5cccc(c45)C3=O)CC2)cc1 | -0.01%
11 | Cn1c(CCNC(=O)c2cccs2)nnc1SCC(=O)Nc1nc(-c2ccccc2)cs1 | -0.83%
12 | Cc1cc(C)n2nc(C(=O)OCC(=O)Nc3ccc(C)c(F)c3)nc2n1 | -2.78%
13 | Cc1ccc(N/C=C/C(=O)c2sc(-c3ccccc3)nc2C)cc1 | 11.4%
14 | COc1ccc(NC(=O)c2sc(-c3ccccc3)nc2C)c(OC)c1 | 3.27%
15 | Cc1nc(-c2ccccc2)sc1C(=O)/C=C/c1ccc(Cl)cc1 | 36.1%
16 | COc1ccc(/C=C/C(=O)c2sc(-c3ccccc3)nc2C)cc1 | -17.3%
17 | Cc1ccc(S(=O)(=O)CCC(=O)NCc2ccco2)cc1 | -10.5%
18 | O=C(Nc1ccc(N2CCOCC2)c(Cl)c1)c1ccc(-n2cnnc2)cc1Cl | 2.83%
19 | COc1ccc(-n2c(CNCCc3ccc(C)cc3)nc3ccccc3c2=O)cc1 | 14.6%
20 | COc1ccc(CN2CCN(S(=O)(=O)c3ccc(F)cc3)CC2)c(OC)c1OC | 9.52%

Row | Structure (SMILES) | inhibition
21 | COc1ccc(CN2CCN(c3ccc(F)cc3)CC2)c(OC)c1OC | 0.31%
22 | Cc1ccc(S(=O)(=O)N2CCOCC2)cc1NC(=O)C(c1ccc(Cl)cc1)C(C)C (centres undefined) | -2.19%
23 | CCOC(=O)[C@H]1[C@H]2COc3ccc(OC)cc3[C@@H]2N2C(=O)c3ccccc3NC(=O)[C@@]12C | 3.81%
24 | CC(NC(=O)c1cc(COc2ccc3ncccc3c2)on1)c1ccc(F)cc1 (centres undefined) | 6.82%
25 | Cc1cc(C)n(CCNC(=O)c2cc(COc3ccc4ncccc4c3)on2)n1 | 4.76%
26 | Cc1ccc(/C=N/NC(=O)Cc2ccc(Cl)cc2)c(O)c1 | -1.94%
27 | O=C(COc1ccccc1F)Nc1ccc(S(=O)(=O)Nc2nccs2)cc1 | 3.76%
28 | O=C(C1=C[C@@H](c2ccc(C(F)(F)F)cc2)C[C@@H](OCc2ccc(CO)cc2)O1)N1CCN(Cc2ccccc2)CC1 | 5.34%
29 | O=C(Nc1cc(C(F)(F)F)ccc1-n1cncn1)c1ccc(Br)cc1 | -2.45%
30 | Cc1ccc(C(=O)Nc2cc(C(F)(F)F)ccc2-n2cncn2)o1 | -8.09%
31 | Cc1c(C(=O)O)oc2ccc(S(=O)(=O)NCCC3=CCCCC3)cc12 | -7.6%
32 | CC(=O)N1CCCc2cc(S(=O)(=O)NC(C(=O)NCc3ccc(C)cc3)C(C)C)ccc21 (centres undefined) | 9.01%
33 | Cc1ccc(C(=O)Cn2cncn2)cc1 | 9.3%
34 | Cn1c(O)c(/C=C2/C=CC=N2)c(=O)[nH]c1=O | 17.3%
35 | CCCCn1c(O)c(/C=C2\C=Nc3ccccc32)c(=O)[nH]c1=O | 12.7%
36 | Cc1ccccc1C(=O)N1CCC(C(=O)Nc2nccs2)CC1 | -0.78%
37 | CC(=O)N1CCN(C(=O)CN2C(=O)NC(C)(c3ccc4ccccc4c3)C2=O)CC1 (centres undefined) | 6.21%
38 | Cc1ccc(CNCC(=O)Nc2ccc(C)cc2Br)cc1 | 2.37%
39 | S=C(Nc1cccc(Cl)c1)Nc1cccc2cnccc12 | 10%
40 | Cc1ccc(NC(=S)Nc2cccc3cnccc23)cc1 | 1.12%

Row | Structure (SMILES) | inhibition
41 | COC(=O)c1cc(C)sc1NC(=O)CN1CCN(C(=O)c2ccco2)CC1 | -5.56%
42 | CCOC(=O)c1cc(C)sc1NC(=O)CN1CCN(C(=O)c2ccco2)CC1 | 17%
43 | CCCn1nc(C(=O)NNC(=O)c2cc(S(=O)(=O)NC)ccc2Br)c2ccccc2c1=O | -2.51%
44 | COC(=O)c1ccc([C@H]2CC(=O)O2)cc1 | -4.85%
45 | O=C(N/N=C/c1ccccn1)c1ccc(NC(=O)c2ccc(F)cc2)cc1 | 2.56%
46 | COc1ccc(/C=N/NC(=O)CSCc2ccc([N+](=O)[O-])cc2)cc1OC | -9.89%
47 | O=C(CSCc1ccc([N+](=O)[O-])cc1)N/N=C/c1cccnc1 | 3.16%
48 | COc1cc(C(=O)OCC#N)ccc1OCc1c(C)noc1C | 9.39%
49 | COc1cc(NCc2ccccc2)c2ncn(C(C)C)c2c1 | 1.58%
50 | CCOc1cc(NCc2ccccc2)c2ncn(C(C)C)c2c1 | 67.6%
51 | COc1ccccc1CNC(=O)C(CCSC)NS(=O)(=O)c1ccc2c(c1)oc(=O)n2C (centres undefined) | 3.84%
52 | O=C(C(=O)N1CC=C(c2ccccc2)CC1)c1c[nH]c2ccccc12 | 5.82%
53 | O=S(=O)(NCc1ccco1)c1ccc2ccccc2c1 | 10.5%
54 | Cc1ncsc1CCOC(=O)c1ccccc1 | 4.41%
55 | CC(=O)Nc1ccc(NC(=O)COc2ccc([N+](=O)[O-])cc2)cc1 | -3.36%
56 | Cc1ncsc1CCOC(=O)c1cccc([N+](=O)[O-])c1 | 8.02% and -15.9%
57 | COC(=O)c1ccc(NC(=O)COc2ccc([N+](=O)[O-])cc2)cc1 | -9.31%
58 | O=C(Nc1ccc(Cl)c(S(=O)(=O)Nc2ccccc2Cl)c1)c1cccs1 | -2.32%
59 | CC(C)(C)NCCOCCOc1ccccc1-c1ccccc1 | 5.36%
